Among the test systems are NCI-H23 lung; NCI-H226 lung; NCI-H322M lung; HOP-62 NSCLC; NCI-H460 lung; HOP-92 NSCLC; NCI-H522 lung; A549/ATCC NSCLC; 786-0 renal; COLO 205 colon; DU-145 prostate; K-562 leukemia; MALME-3M melanoma; MDA-MB-231 breast; RXF 393 renal; SF-268 CNS; SF-295 CNS; SF-539 CNS; UACC-257 melanoma; M14 melanoma.
Holding throughout (experiment): NCI-60 one-dose screen, 48 h (100 = growth as untreated, 0 = no growth, -100 = all killed)
Conditions in all cases: 10 µM unless noted

The values that follow come from PubChem BioAssay (NCI).

About 83,000 compounds went through this panel and 20% of them were active in at least one assay; those are over-represented in the sample as a whole.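 Growth was measured after 48 h exposure to one concentration of compound in 96-well plates. Values under 10 count as active.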 A number with no mark means an inactive call. Active and inactive are the calls of the source.

In the case of `COc1cc(NC(=O)COc2cc(C)nc3ccc(OC)cc23)cc(OC)c1`, the growth in the test on NCI-H23 lung was 86.9%; with NCI-H226 lung, 87.1%; in the test with NCI-H322M lung it was 94%; with HOP-62 NSCLC, 91.3%; with NCI-H460 lung, 95%; in the test with HOP-92 NSCLC, 94.1%. Besides, the growth in the test with NCI-H522 lung was 75%; with A549/ATCC NSCLC, 87%; with 786-0 renal, 97.1%; in the test with COLO 205 colon, 69.4%; in the test with DU-145 prostate, 97.8%; in the test with K-562 leukemia, 79.1%. Also, the growth in the test on MALME-3M melanoma was 82.8%; in the test on MDA-MB-231 breast it was 80%; in the test with RXF 393 renal, 94.2%; in the test with SF-268 CNS, 94.5%; in the test with SF-295 CNS, 96.8%; in the test on SF-539 CNS, 76.1%. The growth in the test on UACC-257 melanoma is 82%; in the test with M14 melanoma it was 94.8%.
As to `COc1cc(/C=C/C(=O)/C=C/c2cc3ccc(Cl)cc3[nH]c2=O)ccc1O`, the growth was 61.2% with NCI-H23 lung; 80.1% in the test on NCI-H226 lung; 92.2% in the test with NCI-H322M lung; 114% with HOP-62 NSCLC; 53.3% in the test on NCI-H460 lung; 77.4% in the test with HOP-92 NSCLC. Further, the growth with NCI-H522 lung was 66.4%; with A549/ATCC NSCLC, 79.8%; with 786-0 renal, 30.8%; in the test with COLO 205 colon it was 105%; in the test with DU-145 prostate, 45.9%; in the test on K-562 leukemia, 23.2%. Also, the growth is 101% with MALME-3M melanoma; 45.9% with MDA-MB-231 breast; 70.9% with RXF 393 renal; 72.2% in the test with SF-268 CNS; 79.7% in the test on SF-295 CNS; 105% in the test with SF-539 CNS. The growth was 90.8% in the test on UACC-257 melanoma and 54.1% with M14 melanoma.
Consider `O=C(CCc1nnco1)c1nc2ccc([N+](=O)[O-])cc2[nH]1`, for which the growth in the test with NCI-H23 lung was 86.3%; in the test on NCI-H226 lung it was 99.4%; in the test with NCI-H322M lung it was 99.1%; in the test on HOP-62 NSCLC it was 113%; with NCI-H460 lung it was 108%; in the test on HOP-92 NSCLC, 119%. The growth in the test on NCI-H522 lung was 101%; with A549/ATCC NSCLC, 100%; in the test with 786-0 renal it was 111%; in the test on COLO 205 colon it was 121%; in the test with DU-145 prostate, 107%; in the test with K-562 leukemia, 113%. In addition, the growth in the test with MALME-3M melanoma was 105%; with MDA-MB-231 breast it was 90.5%; with RXF 393 renal, 117%; with SF-268 CNS it was 102%; in the test with SF-295 CNS, 102%; in the test with SF-539 CNS, 104%. Moreover, the growth with UACC-257 melanoma is 112%; in the test with M14 melanoma it was 103%.
For the molecule `CN1C(=O)c2cc(Cl)nc3c(NC(=O)c4cccc(Cl)c4)c(Cl)c(NC(=O)c4cccc(Cl)c4)c1c23`, the growth was 18.7% with NCI-H23 lung; 23.6% with NCI-H226 lung; 28.3% with NCI-H322M lung; 17.4% in the test with HOP-62 NSCLC; 2.82% (active) in the test with NCI-H460 lung; -38.4% (active) with HOP-92 NSCLC. In addition, the growth with NCI-H522 lung was -54.6% (active); in the test with A549/ATCC NSCLC, 83.8%; in the test with 786-0 renal, 41.6%; in the test with COLO 205 colon, 1.5% (active); with DU-145 prostate, 4.2% (active); with K-562 leukemia it was -43.3% (active). Moreover, the growth with MALME-3M melanoma was -56.1% (active); in the test on MDA-MB-231 breast, -40.2% (active); with RXF 393 renal it was -88.9% (active); with SF-268 CNS, 3.08% (active); in the test on SF-295 CNS, 88.1%; in the test with SF-539 CNS it was 9.56% (active). Moreover, the figures for the growth in the test on UACC-257 melanoma and with M14 melanoma were -49.3% (active) and -21.1% (active), respectively.
Turning to `CCOCc1nc2ccccc2c(=O)[nH]1`, the growth with NCI-H23 lung is 94.7%; in the test on NCI-H226 lung it was 91.7%; with NCI-H322M lung, 100%; in the test on HOP-62 NSCLC, 102%; in the test with NCI-H460 lung, 101%; with HOP-92 NSCLC, 102%. Moreover, the growth was 91.3% with NCI-H522 lung; 100% in the test with A549/ATCC NSCLC; 103% in the test with 786-0 renal; 108% in the test on COLO 205 colon; 107% with DU-145 prostate; 119% in the test with K-562 leukemia. Moreover, the growth with MALME-3M melanoma was 89.6%; in the test with MDA-MB-231 breast, 103%; with RXF 393 renal it was 117%; in the test with SF-268 CNS, 101%; in the test on SF-295 CNS, 99.6%; in the test on SF-539 CNS, 102%. The growth is 108% in the test on UACC-257 melanoma and 96.2% with M14 melanoma.
Take `COc1ccc2nc(-c3ccc(Cl)cc3)cc(-c3nnc(SC/C(=N/O)c4ccccc4)o3)c2c1`: the growth was 26.1% with NCI-H23 lung; 42.7% in the test on NCI-H226 lung; 67.9% in the test with NCI-H322M lung; 59.4% in the test on HOP-62 NSCLC; 29.6% in the test on NCI-H460 lung; 60.7% in the test on HOP-92 NSCLC. In addition, the growth in the test with NCI-H522 lung is 45.7%; with A549/ATCC NSCLC, 37.3%; in the test on 786-0 renal, 24.9%; in the test on COLO 205 colon, 31.5%; in the test on DU-145 prostate, 29.7%; with K-562 leukemia, 20.1%. For the same molecule, the growth with MALME-3M melanoma was 25.5%; with MDA-MB-231 breast, 49.6%; in the test with RXF 393 renal it was 5.44% (active); in the test on SF-268 CNS, 55.3%; with SF-295 CNS, 36.3%; in the test with SF-539 CNS it was 43.5%. In addition, the growth in the test on UACC-257 melanoma was 60.1%; in the test on M14 melanoma, 25.2%.
For `CNC(=O)c1cc(Oc2ccc3c(c2)sc2nc(-c4ccc(NC(C)=O)cc4)cn23)ccn1`, the growth with NCI-H23 lung was 60.1%; in the test with NCI-H226 lung it was 72.3%; in the test on NCI-H322M lung, 69.6%; in the test on HOP-62 NSCLC, 41.5%; in the test with NCI-H460 lung, 49.8%; in the test with HOP-92 NSCLC, 35.3%. Moreover, the growth is 28.4% with NCI-H522 lung; 59.6% with A549/ATCC NSCLC; 33.8% in the test on 786-0 renal; 47% in the test on COLO 205 colon; 23.1% in the test with DU-145 prostate; 50.5% in the test with K-562 leukemia. Further, the growth in the test with MALME-3M melanoma was 71.8%; in the test with MDA-MB-231 breast, 59.5%; with RXF 393 renal it was 8.2% (active); in the test with SF-268 CNS it was 64%; in the test on SF-295 CNS, 26.2%; in the test with SF-539 CNS, 62.8%. Moreover, the growth in the test with UACC-257 melanoma was 70.9%; in the test on M14 melanoma it was 46.5%.
